Experimental data from PubChem BioAssay (Tox21).
Records with an inconclusive call do not appear. Active and inactive are the calls of the source. Unless noted, calls come from the whole dose curve; as a rule, active = well fitted curve in the direction sought with a large enough effect in the repeat runs; inconclusive = weak or mixed curves; inactive = no such curve, though single readings can be large; an effect the other way counts as inactive or inconclusive.

Columns and labels:
[1] = target: Peroxisome proliferator-activated receptor delta (Homo sapiens) (UniProt Q03181); assay: qHTS assay to identify small molecule agonists of the peroxisome proliferator-activated receptor delta (PPARd) signaling pathway (AID 743212; calls by dose curve)
Chain of Peroxisome proliferator-activated receptor delta (Homo sapiens) (Q03181 whole entry, looked up): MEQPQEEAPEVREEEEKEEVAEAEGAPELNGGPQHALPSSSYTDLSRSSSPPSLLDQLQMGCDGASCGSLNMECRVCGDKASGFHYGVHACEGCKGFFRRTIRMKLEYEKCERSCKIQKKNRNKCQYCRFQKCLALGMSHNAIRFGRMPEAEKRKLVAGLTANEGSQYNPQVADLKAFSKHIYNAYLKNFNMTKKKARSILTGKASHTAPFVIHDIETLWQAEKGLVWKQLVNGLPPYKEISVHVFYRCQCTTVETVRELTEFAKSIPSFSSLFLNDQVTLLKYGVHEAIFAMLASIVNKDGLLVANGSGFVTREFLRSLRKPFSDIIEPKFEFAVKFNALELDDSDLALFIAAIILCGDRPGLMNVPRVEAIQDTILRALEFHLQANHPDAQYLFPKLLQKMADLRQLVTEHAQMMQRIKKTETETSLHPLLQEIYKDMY
How it was run: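 GeneBLAzer UAS-bla HEK293H cells carrying a PPARδ construct were exposed to compounds at 37 °C. Beta-lactamase activity was read by FRET fluorescence after 2 h at room temperature with LiveBLAzer B/G substrate.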

[2] = qHTS assay to identify small molecule antagonists of the peroxisome proliferator-activated receptor delta (PPARd) signaling pathway - cell viability counter screen (AID 743213); note: nearly all actives have a fitted effect of over 50% in size; note: potency is the fitted concentration of half-maximal effect
How it was run: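 CellTiter-Glo was added to PPARd-bla HEK293H wells following 17 h compound treatment in the presence of 300 nM L165041. Luminescence was recorded after 30 min at room temperature.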

[3] = target: Peroxisome proliferator-activated receptor delta (Homo sapiens) (UniProt Q03181); assay: qHTS assay to identify small molecule antagonists of the peroxisome proliferator-activated receptor delta (PPARd) signaling pathway (AID 743215; active = well fitted inhibition curve with a large enough effect in the signal ratio in the repeat runs, not every such curve was filed as active; the % refers to the signal ratio;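 note: cells stimulated with agonist L165041 at 300 nM final during compound exposure; series mostly up to about 62 µM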)
How it was run: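 PPARd UAS-bla HEK293H cells were pre-incubated 5 h at 37 C, then given test compounds in DMSO plus agonist L165041 (300 nM final). After 17 h at 37 C, beta-lactamase FRET substrate was added; fluorescence read after 2 h at room temperature.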

[4] = qHTS assay to identify small molecule agonists of the farnesoid-X-receptor (FXR) signaling pathway - cell viability counter screen (AID 743218); note: nearly all actives have a fitted effect of over 45% in size
How it was run: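 FXR-UAS-bla HEK 293T cells, plated 5 h at 37 C, were exposed to compounds for 16 h at 37 C. CellTiter-Glo was then added to the same wells as the bla readout; luminescence read after 30 min at room temperature.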

[5] = qHTS assay to identify small molecule antagonists of the farnesoid-X-receptor (FXR) signaling pathway - cell viability counter screen (AID 743221; active = well fitted cell-killing curve with a large enough effect in the repeat runs, not every such curve was filed as active; note: nearly all actives have a fitted effect of over 50% in size)
How it was run: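 Cytotoxicity counter screen run in the FXR-bla reporter wells: HEK 293T cells exposed to compound with 50 uM (final) chenodeoxycholic acid for 16 h, 37 C, then viability measured by CellTiter-Glo luminescence after 30 min, room temperature.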

[6] = target: Vitamin D3 receptor (Homo sapiens) (UniProt P11473); assay: qHTS assay to identify small molecule agonists of the vitamin D receptor (VDR) signaling pathway (AID 743222; calls by dose curve)
Chain of Vitamin D3 receptor (Homo sapiens) (P11473 whole entry, looked up): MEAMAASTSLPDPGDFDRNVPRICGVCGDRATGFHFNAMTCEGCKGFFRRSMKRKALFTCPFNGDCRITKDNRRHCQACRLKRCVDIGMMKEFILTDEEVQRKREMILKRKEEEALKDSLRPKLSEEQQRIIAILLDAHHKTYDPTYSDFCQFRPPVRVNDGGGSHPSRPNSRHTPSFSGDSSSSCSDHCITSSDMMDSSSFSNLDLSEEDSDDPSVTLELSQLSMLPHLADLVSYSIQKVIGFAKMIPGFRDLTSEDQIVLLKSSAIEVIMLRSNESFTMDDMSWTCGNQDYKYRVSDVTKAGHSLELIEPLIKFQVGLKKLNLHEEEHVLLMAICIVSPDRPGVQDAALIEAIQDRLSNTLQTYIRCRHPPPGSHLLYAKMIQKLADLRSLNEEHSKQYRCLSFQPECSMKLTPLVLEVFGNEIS
How it was run: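 VDR-bla cells were plated 4 h at 37C/5% CO2, then exposed to compounds in DMSO for 16 h. After LiveBLAzer B/G FRET substrate addition and 2 h at room temperature, beta-lactamase reporter fluorescence was read.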

[7] = target: Vitamin D3 receptor (Homo sapiens) (UniProt P11473); assay: qHTS assay to identify small molecule antagonists of the vitamin D receptor (VDR) signaling pathway (AID 743223; active = well fitted inhibition curve with a large enough effect in the signal ratio in the repeat runs, not every such curve was filed as active; the % refers to the signal ratio)
How it was run: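 Antagonist mode: compound added to VDR-bla cells alongside agonist 1alpha,25-dihydroxyvitamin D3 (3 nM final), incubation 16 h at 37C. Read-out is LiveBLAzer FRET fluorescence, 2 h at room temperature.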

[8] = qHTS assay to identify small molecule agonists of the vitamin D receptor (VDR) signaling pathway - cell viability counter screen (AID 743224); note: series mostly up to about 63 µM; nearly all actives have a fitted effect of over 50% in size
How it was run: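 VDR-bla cells were preincubated 4 h at 37C/5% CO2, then exposed to compounds for 16 h. After the 2 h room-temperature bla FRET read, CellTiter-Glo was added to the same wells and luminescence read after 30 min.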

[9] = target: Bile acid receptor (Homo sapiens) (UniProt Q96RI1); assay: qHTS assay to identify small molecule antagonists of the farnesoid-X-receptor (FXR) signaling pathway (AID 743217; active = well fitted inhibition curve with a large enough effect in the signal ratio in the repeat runs, not every such curve was filed as active; the % refers to the signal ratio)
Chain of Bile acid receptor (Homo sapiens) (Q96RI1 whole entry, looked up): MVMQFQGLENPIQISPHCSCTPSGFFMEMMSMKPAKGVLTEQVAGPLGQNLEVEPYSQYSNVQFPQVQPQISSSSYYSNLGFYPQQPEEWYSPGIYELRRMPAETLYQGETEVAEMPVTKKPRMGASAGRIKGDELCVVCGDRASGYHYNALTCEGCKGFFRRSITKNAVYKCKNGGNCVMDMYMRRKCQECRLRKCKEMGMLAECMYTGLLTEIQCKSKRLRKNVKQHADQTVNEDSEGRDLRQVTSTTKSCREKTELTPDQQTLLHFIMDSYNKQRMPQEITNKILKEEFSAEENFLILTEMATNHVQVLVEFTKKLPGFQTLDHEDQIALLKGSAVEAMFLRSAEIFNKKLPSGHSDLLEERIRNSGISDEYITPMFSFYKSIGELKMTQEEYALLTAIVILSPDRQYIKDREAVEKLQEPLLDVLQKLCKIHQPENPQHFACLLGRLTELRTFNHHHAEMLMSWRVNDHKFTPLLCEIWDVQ
How it was run: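 FXR-UAS-bla HEK 293T cells pre-incubated 5 h at 37 °C, then exposed to compounds with chenodeoxycholic acid (50 uM final) for 16 h at 37 °C. Beta-lactamase reporter read by LiveBLAzer B/G FRET substrate fluorescence after 2 h at room temperature.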

[10] = target: Bile acid receptor (Homo sapiens) (UniProt Q96RI1); assay: qHTS assay to identify small molecule agonists of the farnesoid-X-receptor (FXR) signaling pathway (AID 743220; active = well fitted activation curve with a large enough effect in the signal ratio in the repeat runs, not every such curve was filed as active; the % refers to the signal ratio)
How it was run: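 Beta-lactamase reporter under UAS control in GeneBLAzer FXR HEK 293T cells (5000/well) measured with LiveBLAzer FRET substrate after 2 h at room temperature. Compound exposure lasted 16 h at 37C.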

Measured: Potency

CC(=O)NCCO
not listed: [9] | [10]
inactive: all other assays above

CCCCOC(=O)CCCCC(=O)OCCCC
not listed: [9] | [10]
inactive: all other assays above

CC(C)OC(=O)c1ccccc1C(=O)OC(C)C
not listed: [4] | [10]
inactive: all other assays above

CCC(CO)(CO)[N+](=O)[O-]
not listed: [4] | [10]
inactive: all other assays above

BrC(Br)C(Br)Br
not listed: [9] | [10]
inactive: all other assays above

N[C@@H](Cc1cc(I)c(O)c(I)c1)C(=O)O
not listed: [9] | [10]
inactive: all other assays above

CC(C)COC(=O)COc1cc(Cl)c(Cl)cc1Cl
inactive: [1] | [2] | [3] | [4] | [5]

O=C(O)CCS
not listed: [4] | [8] | [10]
inactive: all other assays above

FC(F)(F)C(F)(F)C(F)(F)C(F)(F)CCI
not listed: [9] | [10]
inactive: all other assays above

CCCCCCC(O)CCCCCCCCCCC(=O)OC (stereo not given)
not listed: [9] | [10]
inactive: all other assays above

CC(C)(C(=O)c1cccnc1)c1cccnc1
not listed: [9] | [10]
inactive: all other assays above

COc1ccc(N)c([N+](=O)[O-])c1
not listed: [4]
inactive: all other assays above

COc1cc(NS(=O)(=O)c2ccc(N)cc2)nc(C)n1
not listed: [4] | [10]
inactive: all other assays above

CCN(CC)C(=O)N1CCN(C)CC1
not listed: [4] | [8] | [10]
inactive: all other assays above

O=CNNC=O
not listed: [9] | [10]
inactive: all other assays above

CC1CCCC(=O)C1=O (stereo not given)
not listed: [9] | [10]
inactive: all other assays above

O=C(C(=O)c1ccco1)c1ccco1
not listed: [8] | [9] | [10]
inactive: all other assays above

Cc1ccc(Cl)cc1N
not listed: [4]
inactive: all other assays above

O=[N+]([O-])c1ccc2ncccc2c1
not listed: [4] | [10]
inactive: all other assays above

O=C(NS(=O)(=O)/C=C/c1ccccc1)c1ccc(F)cc1Cl
inactive: [1] | [2] | [3] | [4] | [5] | [8]

CC(=O)N[C@@H](Cc1ccc(O)cc1)C(=O)O
not listed: [9] | [10]
inactive: all other assays above

Cc1cccc2sc(N)nc12
not listed: [9] | [10]
inactive: all other assays above

COC(CC(C)CCCC(C)(C)O)OC (stereo not given)
not listed: [7] | [9] | [10]
inactive: all other assays above

COc1ccc(C)cc1
not listed: [7] | [9] | [10]
inactive: all other assays above

O=C1CC[C@@H](C(=O)O)N1
not listed: [9] | [10]
inactive: all other assays above

COc1ccc2nc(S(=O)Cc3ncc(C)c(OC)c3C)[nH]c2c1 (stereo not given)
not listed: [9] | [10]
inactive: all other assays above

CC(=O)OCCC1CCCCC1
not listed: [9] | [10]
inactive: all other assays above

Cc1ccc2nc(N)[nH]c(=O)c2c1Sc1ccncc1
not listed: [4] | [8] | [9]
inactive: all other assays above

O=C(Nc1ccc(C(=O)O)c(O)c1)c1ccccc1
not listed: [9] | [10]
inactive: all other assays above

CCCc1nc2c(C)cc(-c3nc4ccccc4n3C)cc2n1Cc1ccc(-c2ccccc2C(=O)O)cc1
not listed: [6] | [9] | [10]
inactive: all other assays above

NC(=O)c1ccccc1[N+](=O)[O-]
inactive: [1] | [2] | [3] | [4] | [5] | [8]

CC(=O)OC(C)C[N+](C)(C)C (stereo not given)
not listed: [9] | [10]
inactive: all other assays above

CCCOC(=O)c1c(Cl)c(Cl)c(Cl)c(Cl)c1C(=O)OCCC
inactive: [1] | [2] | [3] | [5] | [6] | [7]

CCCCCCC(CO)CCCC (stereo not given)
inactive: [1] | [2] | [3] | [5] | [6] | [7]

Cc1c[nH]c2ccccc12
inactive: [1] | [2] | [3] | [4] | [5] | [8]

CCO[Si](C)(CCCOCC1CO1)OCC (stereo not given)
not listed: [6] | [9] | [10]
inactive: all other assays above

COc1ccc(C(=O)NCc2ccc(OCCN(C)C)cc2)cc1OC
not listed: [9] | [10]
inactive: all other assays above

CCCC(=O)OC(=O)CCC
inactive: [1] | [2] | [3] | [4] | [5] | [8]

COc1ccc(CCN(C)CCCN2CCc3cc(OC)c(OC)cc3CC2=O)cc1OC
inactive: [1] | [2] | [3] | [4] | [5] | [8]

O=C1OC(=O)c2c(Br)c(Br)c(Br)c(Br)c21
not listed: [9] | [10]
inactive: all other assays above

Cc1ccc(N(CC2=NCCN2)c2cccc(O)c2)cc1
not listed: [4] | [9]
inactive: all other assays above

Cc1ccc2c(c1[N+](=O)[O-])C(=O)c1ccccc1C2=O
not listed: [7] | [9] | [10]
inactive: all other assays above

CCOC(=O)c1ccc(NC(=O)CN2CCCCC2)cc1
not listed: [4] | [9] | [10]
inactive: all other assays above

CC1C(C)(C)C2=C(C(=O)CCC2)C1(C)C (stereo not given)
not listed: [9] | [10]
inactive: all other assays above

O=C(O)CCC(=O)OC[C@@H](NC(=O)C(Cl)Cl)[C@H](O)c1ccc([N+](=O)[O-])cc1
inactive: [1] | [2] | [3] | [4] | [5] | [8]

O=C(Oc1ccccc1)c1ccc2ccccc2c1O
inactive: [1] | [2] | [3] | [4] | [6] | [7]

OCC(CO)n1cnc(-c2ccc(F)cc2)c1-c1ccnc(Oc2ccccc2)n1
not listed: [9] | [10]
inactive: all other assays above

CN=C(N)NC(=O)Nc1c(C)cccc1C
not listed: [9] | [10]
inactive: all other assays above

CCCCCCCCCCCCCCCCCC(=O)OCC(CC)CCCC (stereo not given)
not listed: [4] | [9] | [10]
inactive: all other assays above

O=c1[nH][nH]c(=O)c2cc([N+](=O)[O-])ccc12
not listed: [9] | [10]
inactive: all other assays above

CCSC(=O)N(CC)CC
not listed: [9] | [10]
inactive: all other assays above

CC(C)N(C)C
not listed: [6] | [9] | [10]
inactive: all other assays above

C=CC(=O)O
not listed: [4] | [9] | [10]
inactive: all other assays above

CNCc1ccc(NC(=O)c2c[nH]c3c2C(=O)CCC3)cc1
not listed: [9] | [10]
inactive: all other assays above

O=S(=O)(Cl)c1c(Cl)cccc1Cl
inactive: [1] | [2] | [3] | [4] | [5] | [8]

O=C1[C@@H]2[C@H]3CC[C@H](C3)[C@@H]2C(=O)N1CCCCN1CCN(c2ncccn2)CC1
not listed: [7] | [9] | [10]
inactive: all other assays above

O=C(O)CO
not listed: [7] | [9] | [10]
inactive: all other assays above

C[C@@H]1C[C@H]2[C@@H]3CCC4=CC(=O)C=C[C@]4(C)[C@@]3(F)[C@@H](O)C[C@]2(C)[C@@]1(O)C(=O)COP(=O)(O)O
not listed: [9] | [10]
inactive: all other assays above

COC1CCC=CO1 (stereo not given)
inactive: [1] | [2] | [3] | [5] | [8]

CC(C)(C)C1(CCc2ccc(Cl)cc2)CO1 (stereo not given)
not listed: [3] | [10]
inactive: all other assays above

CC(C)(C)CCCCCCOC(=O)c1ccccc1C(=O)OCCCCCCC(C)(C)C
not listed: [2]
inactive: all other assays above

CCN(CC)c1ccc(C(=C2C=CC(=[N+](CC)CC)C=C2)c2ccc(S(=O)(=O)O)cc2S(=O)(=O)[O-])cc1
active: [2] 27.5 µM
inactive: [1] | [3] | [5] | [7]

CC(=O)OCC1=C(C(=O)O)N2C(=O)[C@@H](NC(=O)CSc3ccncc3)[C@H]2SC1
inactive: [1] | [2] | [9] | [5] | [8]
